Compound activity: PubChem, National Center for Advancing Translational Sciences (NCATS)
FLuc modulator: qHTS profiling assay for firefly luciferase inhibitor/activator using purifed enzyme and Km concentrations of substrates (counterscreen for miR-21 project); Potency, µM (series often up to 57.5 µM), for the others: top-dose activity change, negative = inhibition, hits mostly inhibitors; 6.9% of 360,000 active; Luciferin 4-monooxygenase (Photinus pyralis), P08659; purified FLuc, Km substrates, luminescence inhibition; AID 588342, 2011;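 further: plate controls were vehicle for no effect and reference inhibitor for full effect; nearly all actives have a fitted effect of over 55% in size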
Target sequence (P08659 whole entry, looked up): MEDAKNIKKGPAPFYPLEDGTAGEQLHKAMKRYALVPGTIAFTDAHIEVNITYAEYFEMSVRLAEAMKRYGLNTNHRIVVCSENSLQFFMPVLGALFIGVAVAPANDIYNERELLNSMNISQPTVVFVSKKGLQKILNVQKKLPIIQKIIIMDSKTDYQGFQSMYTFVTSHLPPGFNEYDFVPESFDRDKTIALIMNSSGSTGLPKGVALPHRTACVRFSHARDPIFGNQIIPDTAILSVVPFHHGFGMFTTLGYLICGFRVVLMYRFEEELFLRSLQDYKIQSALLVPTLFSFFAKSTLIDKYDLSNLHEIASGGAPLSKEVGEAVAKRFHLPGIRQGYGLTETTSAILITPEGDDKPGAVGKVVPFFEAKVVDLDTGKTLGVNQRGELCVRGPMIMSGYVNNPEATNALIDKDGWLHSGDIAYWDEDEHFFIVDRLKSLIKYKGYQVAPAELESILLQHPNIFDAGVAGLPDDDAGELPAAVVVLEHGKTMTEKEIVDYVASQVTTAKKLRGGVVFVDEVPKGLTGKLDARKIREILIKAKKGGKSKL
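Biochemical qHTS of compounds, final roughly 60 µM downward over six points, against 10 nM purified firefly luciferase using Km concentrations of substrates (10 uM D-luciferin, 10 uM ATP) in Tris acetate pH 7.5 buffer; luminescence output.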
SMN2 splice up: qHTS Assay for Enhancers of SMN2 Splice Variant Expression; Potency, µM (highest dose often 46.1 µM), for inactives: at the highest dose activity change, positive = activation, usual class: activators; 2.8% of 210,000 active; HEK293 SMN2-luciferase splicing reporter, luminescence, 30-36 h; further: % of control where 0% means no effect; nearly all actives have a fitted effect of over 55% in size
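qHTS luciferase splicing reporter: luminescence rises when SMN2 exon 7 is included in transfected HEK293 cells. Compound exposure lasted 30-36 h at 37C, with 4.5 mM final sodium butyrate as control, followed by a ONE-Glo read.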
Rab9 promoter act: qHTS Assay for Rab9 Promoter Activators | Potency, µM (doses to about 9.22 µM), inactives show at the highest dose activation, negative = inhibition, usual class: activators | Huh7 Rab9 promoter-luciferase reporter, luminescence, 24 h | AID 485297, 2010 | 2.8% of 320,000 active; further: % of control where 0% means no effect; nearly all actives have a fitted effect of over 60% in size
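Stable Rab9-luc Huh7, 1500 cells/well, 2 h settle; cmpd in DMSO, 24 h, 37 °C/5% CO2; luciferase reagent 10 min RT; luminescence.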
NPC1 prom act: qHTS Assay for NPC1 Promoter Activators | Huh7 NPC1 promoter luciferase reporter, 24 h | Potency, µM (highest dose often 9.22 µM), for inactives: at the highest dose activation, actives largely listed as activators | 2.4% of 320,000 active; further: % of control where 0% means no effect; nearly all actives have a fitted effect of over 60% in size
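Quantitative HTS used a cell-based reporter: Huh7 cells stably bearing the NPC1 promoter upstream of luciferase were treated with compounds for 24 h, and promoter activation was read as luminescence.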
Luc counter: Counterscreen for Luciferase (Kinase-Glo TM) Inhibition; Luciferin 4-monooxygenase (Photuris pensylvanica), Q27757; Kinase-Glo luciferase, ATP luminescence, 8 min; Potency, µM (top dose mostly 38.3 µM), inactives show top-dose activity change, negative = inhibition, hits mostly inhibitors; 0.28% of 200,000 active; AID 1379, 2008; further: on the % scale 0 is the no-effect control and ±100 the full control effect; nearly all actives have a fitted effect of over 60% in size
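Luminescence was the read-out, taken after 8-minute incubation at ambient temperature. Luciferase turned over luciferin with 10 uM ATP in imidazole pH 7.2 buffer containing KCl, MgCl2, Tween 20 and BSA.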
ELG1 genotox: qHTS screen for small molecules that induce genotoxicity in human embryonic kidney (HEK293T) cells expressing luciferase-tagged ELG1 | HEK293T ELG1-luciferase reporter, luminescence, 16 h | Potency, µM (doses to about 46 µM), for the others: at the highest dose activity change, positive = activation, hits mostly activators | 1.3% of 330,000 active; further: % of control where 0% means no effect; nearly all actives have a fitted effect of over 60% in size
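Cells (2,000/well) expressing the ELG1-luciferase fusion are dosed by pin tool and kept 16 hr at 37 °C, 5% CO2. Signal comes from ONE-Glo luciferase reagent after 30 min at room temperature.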
* = called active by the depositor; ? = inconclusive; . = not tested or not shown; [ ] = another dose, or the depositor's remark. Only some compounds are listed: those with a hit (about 7.5% of all), similar ones and a draw of the others. The call rests on the fitted dose curve; in most records, active means well fitted curve in the direction sought with a large enough effect; inconclusive means small, poorly fitted or top-dose-only effect, or another doubt; inactive means no such curve, though single readings can be large; an effect the other way counts as inactive or inconclusive. Potency means the concentration at half of the fitted maximal effect.

SMILES	FLuc modulator	SMN2 splice up	Rab9 promoter act	NPC1 prom act	Luc counter	ELG1 genotox
O=C(Nc1ccc(Cl)cc1-c1nc2ccccc2s1)c1ccco1	-10%	.	-4%	9%	.	0%
O=c1[nH]c(-c2ccccc2)nc2sc(-c3ccccc3)cc12	?	?	?	-11%	1%	?
Cc1c(C(=O)N2C[C@@H](C)O[C@@H](C)C2)oc2c(F)cccc12	15µM*	.	?	?	.	?
COc1cc(C(=O)Nc2ccc(C)cn2)ccc1OCC(=O)N1CCOCC1	17µM*	.	2%	2%	.	7%
COc1ccc(-n2c(=O)c(-c3cccs3)nc3cnc(N4CCNCC4)nc32)cc1	.	-117%	.	.	-3%	.
O=C(Nc1nc(-c2cccs2)c(C(=O)C(F)(F)F)s1)c1ccccc1	17µM*	-92%	-11%	0%	-2%	-1%
CCc1cccc(NC(=O)CN(c2ccc(C)cc2)S(=O)(=O)c2cccs2)c1	1%	-8%	.	.	.	.
CCc1ccc(OCC(=O)Nc2ccncc2)cc1	11µM*	.	2%	0%	.	-2%
Cc1cccn2c(=O)nc(SCC(=O)c3ccc(Cl)cc3)nc12	1%	.	-6%	-3%	.	?
Cc1ccc(C(=O)NCCOc2cccc(C)c2)cc1	24µM*	26%	27%	29%	1%	?
CCc1ccc(-c2csc(NC(=O)C3=NN(c4ccccc4)C(=O)CC3)n2)cc1	6µM*	-43%	-14%	1%	0%	-1%
O=C(O)/C=C/C(=O)Nc1ccccc1C(=O)OCC(=O)c1ccc2c(c1)OCCO2	0.19µM*	-1%	15%	2%	?	12%
O=C(/C=C/c1ccco1)Nc1ccc(CN2CCOCC2)cc1	6µM*	.	2.8µM*	1.4µM*	.	?
COc1cc(-c2nnc(SCCOc3cc(C)cc(C)c3)o2)cc(OC)c1OC	15µM*	.	.	.	.	.
O=C(CSc1ncn[nH]1)c1cc2ccccc2o1	?	-2%	19%	-3%	0%	3%
COC(=O)c1ccc(Sc2ccc(C)cc2)c(N)c1	19µM*	-16%	24%	15%	-1%	3%
Cn1c(C(=O)NCc2cccc(Cl)c2)cc2oc3ccccc3c21	-1%	?	.	.	.	.
Cc1ccc(C(=O)CNc2cccc(Cl)c2)cc1	2.7µM*	3%	?	10%	-4%	?
COc1ccc(C2Nc3ccccc3C(=O)N2c2ccc(C)cc2)cc1Cn1nnc2ccccc21 (stereo not drawn)	-10%	.	?	?	.	?
Cc1ccc(-c2cc(C(=O)Nc3cccnc3)c3ccccc3n2)s1	9.5µM*	.	7%	13%	.	-10%
COC(=O)C1=C(C)NC(=O)/C1=C\c1cc(C)n(-c2ccc(F)cc2)c1C	19µM*	3%	19%	0%	0%	3%
COc1ccc(-c2csc(C)n2)cc1OC	?	-13%	8%	2%	-6%	14%
